This assay can be described thus: chemical genetic growth profiling, strain panel (AID 1159580).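 Note: tested at 20 µM; growth read once vehicle control cultures reached saturation at 30 °C; 1 = growth at the plate median or of vehicle wells; lower values mean less growth of the strain.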 To be noted: S. cerevisiae deletion strains, growth OD.

This note sets out measurements from PubChem BioAssay AID1159580 (chemical genetic matrix, 2015).

In all, about 5,500 compounds went through this assay and about 2,000 (36%) were called active. Roughly 18% stayed inconclusive and do not appear here. The list shows a part of the results. A number with no mark means an inactive call. Cut-off read from the data, not from the text of the source: active = normalized growth mostly below about 0.91 (no sharp cut-off); inconclusive = no clear call, values can overlap the other calls; inactive = mostly above about 0.92.

For the compound `Cc1c(C)c2c(c(C)c1O)CCC(C)(CN1CCN(c3cc(N4CCCC4)nc(N4CCCC4)n3)CC1)O2` (stereo unspecified), the normalized growth by setting is: (locus YAL040C, strain CLN3, hits give low values) 0.579 (active); (locus YCL061C, strain MRC1 (second series), hits give low values) 0.993; (locus YDR150W, strain NUM1, hits give low values) 0.997; (locus YDR363W, strain ESC2, hits give low values) 0.96; (locus YER002W, strain NOP16, hits give low values) 1.15 [resistant] (active); (locus YGR229C, strain SMI1, hits give low values) 0.944. The normalized growth is, setting by setting: (locus YJR075W, strain HOC1, hits give low values) 0.959; (locus YMR307W, strain GAS1, hits give low values) 1; (locus YNL128W, strain TEP1, hits give low values) 1.07; (locus YNL153C, strain GIM3, hits give low values) 0.995; (locus YNL175C, strain NOP13, hits give low values) 1.09 [resistant] (active); (locus YNL197C, strain WHI3, hits give low values) 1.08. For the same compound, the normalized growth (locus YNL224C, strain SQS1, hits give low values) was 1.07; the normalized growth (locus YNL322C, strain KRE1, hits give low values) was 0.961; the normalized growth (locus YOR083W, strain WHI5 (second series), hits give low values) is 1.04; the normalized growth (locus YPL055C, strain LGE1, hits give low values) was 0.891.
